# Test results as given in PubChem BioAssay (NCI).
# This is part of a sample that, as a whole, favours compounds with a hit. Of some 83,000 tested, about 20% had one in any assay.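 Step 1: grow cells in 96-well plates. Step 2: add test compound at a single concentration. Step 3: incubate 48 h. Step 4: record percent growth.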 Unmarked numbers belong to inactive results. Calls of active or inactive are those of the source. How the source made its calls: active means growth percent below 10; inactive means the rest.
# What was measured:
# Assay in all cases: NCI-60 one-dose screen, 48 h (100 = growth as untreated, 0 = no growth, -100 = all killed)
# Details in all cases: 10 µM unless noted
# DU-145 prostate = test system: DU-145 prostate
# K-562 leukemia = test system: K-562 leukemia
# MALME-3M melanoma = test system: MALME-3M melanoma
# MDA-MB-231 breast = test system: MDA-MB-231 breast
# RXF 393 renal = test system: RXF 393 renal
# SF-268 CNS = test system: SF-268 CNS
# SF-295 CNS = test system: SF-295 CNS
# SF-539 CNS = test system: SF-539 CNS
# UACC-257 melanoma = test system: UACC-257 melanoma
# M14 melanoma = test system: M14 melanoma
# HCT-15 colon = test system: HCT-15 colon
# HT29 colon = test system: HT29 colon
# SNB-75 CNS = test system: SNB-75 CNS
# SNB-19 CNS = test system: SNB-19 CNS
# U251 CNS = test system: U251 CNS
# PC-3 prostate = test system: PC-3 prostate
# SK-MEL-5 melanoma = test system: SK-MEL-5 melanoma
# UACC-62 melanoma = test system: UACC-62 melanoma
# LOX IMVI melanoma = test system: LOX IMVI melanoma
# SK-MEL-28 melanoma = test system: SK-MEL-28 melanoma
Structure (SMILES),growth (DU-145 prostate),growth (K-562 leukemia),growth (MALME-3M melanoma),growth (MDA-MB-231 breast),growth (RXF 393 renal),growth (SF-268 CNS),growth (SF-295 CNS),growth (SF-539 CNS),growth (UACC-257 melanoma),growth (M14 melanoma),growth (HCT-15 colon),growth (HT29 colon),growth (SNB-75 CNS),growth (SNB-19 CNS) [%],growth (U251 CNS),growth (PC-3 prostate) [%],growth (SK-MEL-5 melanoma),growth (UACC-62 melanoma),growth (LOX IMVI melanoma),growth (SK-MEL-28 melanoma)
Cc1oc2c(C(=O)N/N=C\c3ccc(O)cc3O)c[nH]c2c1C,-33.5% (active),11.2%,5.32% (active),30.3%,39.3%,7.45% (active),12.3%,9.86% (active),17.8%,-13.8% (active),9.44% (active),25.6%,40.2%,35.5,20.2%,43.4,23.6%,2.05% (active),-7.96% (active),32.1%
Nc1c(Cl)cccc1[N+](=O)[O-],111%,101%,96.7%,99.3%,115%,105%,107%,108%,108%,108%,104%,111%,104%,103,103%,98.4,104%,101%,103%,106%
C=CCCCOC1[C@H](OCc2ccccc2)C(OCc2ccccc2)C(OC)O[C@@H]1CNC(=O)c1cccc(I)c1 (some centres not stated),49.7%,52%,80.4%,58%,38.1%,31.3%,35%,31.8%,36.8%,47.1%,24.9%,33.1%,54.4%,49.9,,25,-6.8% (active),30.9%,11.4%,70.5%
O=C(NC[C@H](O)CO)c1ccncc1Nc1ccc(I)cc1F,63.4%,37.2%,-7.31% (active),29.8%,15.1%,71.3%,67.1%,52.5%,-19.2% (active),3.95% (active),43.9%,8.1% (active),73.4%,51.5,55.3%,86.4,44.5%,-7.65% (active),25.2%,-12.7% (active)
COc1cc(N2CCC(N3CCN(C)CC3)CC2)ccc1Nc1ncnc(Nc2ccccc2S(=O)(=O)C(C)C)n1,100%,94%,106%,95.9%,133%,100%,104%,100%,108%,93.3%,103%,84.1%,101%,98.6,101%,93.7,110%,102%,103%,105%
O=C(Cn1ccc2ccccc21)Nc1ccc(-c2nc3ccccc3s2)cc1,101%,103%,108%,108%,113%,96.6%,103%,102%,100%,108%,110%,115%,93.8%,98.6,97.6%,98,98.6%,95%,91.3%,114%
CCCNC(=O)c1cn2ncnc(Nc3cc(C(=O)NC4CC4)ccc3C)c2c1C,103%,85%,3.42% (active),79.2%,40%,88%,79.5%,77.3%,65.6%,92.4%,87.2%,81.9%,,70.7,77.2%,74.3,38.2%,49.1%,40.1%,30.1%
O=C(c1c(F)ccc(NS(=O)(=O)N2CC[C@@H](F)C2)c1F)c1c[nH]c2ncc(-c3cnc(C4CC4)nc3)cc12,49.9%,15.8%,0.406% (active),35.5%,10%,49.4%,42.8%,53.5%,-21.3% (active),-0.512% (active),44.1%,3.81% (active),,52.8,42.4%,46.5,22%,-22.9% (active),15.9%,-5.44% (active)
Cc1cc(N(CCNc2ccnc3cc(Cl)ccc23)Cc2ccc3c(c2)OCO3)nc(N2CCN(C)CC2)n1,38.2%,-59.1% (active),-71.6% (active),4.9% (active),-45.7% (active),29.3%,-66.4% (active),-80.9% (active),,-79.6% (active),0.627% (active),0.16% (active),32.4%,29.4,-22.1% (active),48.2,-96.1% (active),33.7%,-71.8% (active),-65.7% (active)
O=C(Cc1ccc(-c2ccc(OCCN3CCOCC3)cc2)cn1)NCc1ccccc1,8.3% (active),7.04% (active),40.4%,26.7%,29.3%,29.6%,11.7%,-33.2% (active),8.49% (active),0.711% (active),7.16% (active),4.32% (active),,14.1,3.6% (active),15.2,-39.8% (active),29%,17.5%,36.1%
Cc1cc2c(-c3nc4ccccn4c3Nc3cccc4ccccc34)c(O)c(O)cc2c(O)c1-c1c(C)cc2c(-c3nc4ccccn4c3Nc3cccc4ccccc34)c(O)c(O)cc2c1O,31.4%,15.2%,10.8%,23.3%,39.6%,30.9%,13.1%,20.4%,,27.2%,41.4%,27.5%,30%,15.6,12.9%,16,1.82% (active),1.11% (active),9.84% (active),
Cn1cnc2c(F)c(Nc3ccc(Br)cc3F)c(C(=O)NOCCO)cc21,64.2%,49.4%,-2.35% (active),34.9%,19.5%,70.8%,76.3%,62.6%,-25.8% (active),2.5% (active),62%,6.34% (active),,51.3,,93,45.5%,-8.58% (active),29.6%,-3.38% (active)
CN(C)CCOC(=O)Nc1nc2ccc(Sc3ccccc3)cc2[nH]1,27.2%,15.7%,49.2%,47.8%,14.1%,51%,24.9%,-0.508% (active),49.1%,0.259% (active),33.2%,1.58% (active),-10.2% (active),36.4,,28,19.3%,42.4%,32.1%,63.7%
C=CCN(/C=C1/C(=O)O[C@H](COC)[C@@]2(C)C1=C(O)C(=O)C1=C2[C@H](OC(C)=O)C[C@]2(C)C(=O)CC[C@@H]12)CC=C,26.6%,40.9%,-1.8% (active),42%,-41.1% (active),29.9%,5.72% (active),-19.1% (active),15.8%,28.2%,24.2%,13.7%,,26.2,21.1%,18.6,7.65% (active),-21% (active),20.3%,
Cc1cnc(NC(=O)Nc2cc(Br)c(C)cc2OC[C@@H]2CNCCO2)cn1,24%,-42.2% (active),-48.1% (active),22.2%,-14.8% (active),33.6%,4.01% (active),-75.8% (active),-76.8% (active),-84.5% (active),6.54% (active),-6.22% (active),,39.7,11.7%,39.7,-92.2% (active),12.2%,-78% (active),-88.7% (active)
